{"source": "PubChem BioAssay", "note": "The source made the active and inactive calls.", "data": [{"system": "not listed separately", "experiment": "CREB reporter modulators under forskolin, primary screen, cell-based, PC12, CRE-LacZ reporter, forskolin-stimulated (AID 1146);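 also: PC12 cells with 6xCRE LacZ reporter stimulated by forskolin 10 µM; beta-galactosidase reporter signal reflecting CREB driven transcription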", "settings": "luminescence, 4.5 h, higher = more signal, called active from +8 up or from −8 down", "values": [{"smiles": "COC(=O)[C@@]1(Cc2ccccc2)[C@H]2c3cc(C(=O)N4CCCC4)n(C)c3C[C@H]2CN1C(=O)c1ccccc1", "z-score": "0.504 (inactive)"}, {"smiles": "CC(C)Cc1ccc(CN2CC[C@@H](NS(=O)(=O)c3ccccc3)C2)cc1", "z-score": "-0.138 (inactive)"}, {"smiles": "CC(=O)Nc1cc(Br)ccc1C(=O)O", "z-score": "0.151 (inactive)"}, {"smiles": "COC(=O)[C@@]1(Cc2ccccc2N=[N+]=[N-])COC(c2ccc(OCCCO)cc2)=N1", "z-score": "1.68 (inactive)"}, {"smiles": "NC(=O)NCC#Cc1ccc2c(c1)[C@]1(C(=O)N2)[C@H](C(=O)NC[C@H](O)c2ccccc2)[C@H]2C(=O)O[C@H](c3ccccc3)[C@H](c3ccccc3)N2[C@@H]1c1ccc(O)cc1", "z-score": "-0.467 (inactive)"}, {"smiles": "CCOC(=O)C[C@H]1[C@H](OC(=O)c2ccc(-c3ccccc3)cc2)[C@@H](NC(=O)Cc2ccc(OC)cc2)c2cc(OCCCO)ccc2N1C(=O)c1ccc2ccccc2n1", "z-score": "-0.489 (inactive)"}, {"smiles": "COc1cccc(C(=O)O[C@H]2CC[C@]3(C)C4=C(CCC3C2(C)C)[C@]2(C)CC[C@H]([C@H](C)CCCC(C)C)[C@@]2(C)CC4)c1", "note": "(some centres undefined)", "z-score": "-0.687 (inactive)"}, {"smiles": "O=C/C=C/c1ccc2c(c1)OCO2", "z-score": "0.106 (inactive)"}, {"smiles": "O=C1C=CC(=O)[C@@H]2CC(COc3ccccc3)=C3[C@@H](CCc4ccccc4)OB(O)C[C@@H]3[C@H]12", "z-score": "4.47 (inactive)"}, {"smiles": "O=C1O[C@@H](c2ccccc2)[C@@H](c2ccccc2)N2[C@@H](c3ccc(O)cc3)[C@]3(C(=O)Nc4ccc(C#CC5(O)CCCCCC5)cc43)[C@@H](C(=O)N3CCCCCCC3)[C@H]12", "z-score": "-0.981 (inactive)"}]}, {"molecular_target": "Streptavidin (Streptomyces avidinii) (UniProt P22629)", "sequence (P22629 whole entry, looked up)": "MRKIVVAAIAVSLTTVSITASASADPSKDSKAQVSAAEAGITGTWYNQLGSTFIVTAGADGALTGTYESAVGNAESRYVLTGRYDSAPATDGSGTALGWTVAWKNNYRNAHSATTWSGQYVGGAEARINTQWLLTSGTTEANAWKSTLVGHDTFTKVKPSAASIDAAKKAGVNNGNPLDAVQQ", "experiment": "streptavidin binders on small-molecule microarray, primary screen, artefact control for SMM compound annotation, biophysical, 635/667 nm fluorescence (AID 1147);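 also: signal reflects streptavidin binding to arrayed compounds as a control protein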", "settings": "streptavidin binding, higher = more signal", "values": [{"smiles": "CC(C)C[C@@H]1NC(=O)[C@H]2C[C@@H](C(=O)NCCCCCCNC(=O)CS)[C@@H](c3cccc(OCCO)c3)N2C1=O", "composite z-score": 0.357}, {"smiles": "CC(C)NC(=O)[C@@]1(Cc2ccccc2I)c2ccccc2C(=O)N(Cc2ccccc2)[C@H]1c1ccc(CO)cc1", "composite z-score": 0.0632}, {"smiles": "O=C1O[C@H](c2ccccc2)[C@H](c2ccccc2)N2[C@H]1[C@@H](C(=O)N1CCN(c3ncccn3)CC1)[C@]1(C(=O)Nc3ccccc31)[C@H]2c1ccc(OCCO)cc1", "composite z-score": -0.0363}, {"smiles": "COc1ccc(CCNC(=O)[C@@]2(Sc3ccc(C)cc3)CC(=O)N(Cc3ccccc3Cl)[C@@H]2c2ccc(CO)cc2I)cc1", "composite z-score": -0.539}, {"smiles": "CN(C)C(=O)[C@]1(CCC(=O)OC(C)(C)C)N=C(c2ccc(OCCCO)cc2)O[C@@H]1c1ccccc1N=[N+]=[N-]", "composite z-score": 1.38}, {"smiles": "CC(=O)NCCCC[C@@H]1NC(=O)[C@@H]2C[C@H](C(=O)NCCCCN(C)C)[C@H](c3ccc(O)cc3)N2C1=O", "composite z-score": -0.506}, {"smiles": "COc1c(C)cc(-c2cc3c(c(-c4ccc(Oc5ccccc5)cc4)n2)[Si](C(C)C)(C(C)C)OC3)cc1C", "composite z-score": -0.246}, {"smiles": "CC(C)CNC(=O)[C@@]1(c2ccc([N+](=O)[O-])cc2)CC(=O)N(CC23CC4CC(CC(C4)C2)C3)[C@@H]1c1ccc(CO)cc1", "composite z-score": -0.256}, {"smiles": "Cc1ccc(F)cc1S(=O)(=O)N[C@@H]1CCN(Cc2ccc(-c3ccccc3)cc2)C1", "composite z-score": -0.164}, {"smiles": "CC(C)(C)OC(=O)CC[C@]1(C(=O)N2CCCCC2)N=C(c2ccc(OCCCO)cc2)O[C@H]1c1ccccc1N=[N+]=[N-]", "composite z-score": 1.87}, {"smiles": "COC(=O)c1ccc(C(O)C2C=CC3C(=O)N(C)C(=O)C3N2NC(=O)OC(C)(C)C)o1", "note": "(centres undefined)", "composite z-score": 0.367}, {"smiles": "CCCCCCCCCCC(O)C1C=CC2C(=O)N(Cc3ccccc3)C(=O)C2N1n1cnnc1", "note": "(centres undefined)", "composite z-score": 0.744}, {"smiles": "CCOC(=O)C1=CC[C@@H](c2ccccc2)N(S(=O)(=O)c2ccc(C)cc2)[C@H]1C(=O)OCC", "composite z-score": 0.491}, {"smiles": "CCCNC(=O)[C@@]1(c2ccc([N+](=O)[O-])cc2)CC(=O)N(CC23CC4CC(CC(C4)C2)C3)[C@@H]1c1ccc(CO)cc1", "composite z-score": -0.204}, {"smiles": "COCCOC(=O)N1C(=O)[C@@]2(c3ccccc31)[C@H](C(=O)NC[C@H](O)c1ccccc1)[C@H]1C(=O)O[C@H](c3ccccc3)[C@H](c3ccccc3)N1[C@@H]2c1ccc(OCCO)cc1", "composite z-score": 0.168}, {"smiles": "CCCCC=C[C@@H](NC(=O)c1ccco1)c1ccccc1", "composite z-score": 0.889}, {"smiles": "CC(=O)NCCCC[C@@H]1NC(=O)[C@H]2C[C@@H](C(=O)NCCCCCC[N+](C)(C)C)[C@@H](c3cccc(OCCO)c3)N2C1=O", "composite z-score": 0.927}, {"smiles": "O=C(CS)NCCCCCCNC(=O)[C@H]1C[C@H]2C(=O)NCC(=O)N2[C@H]1c1ccc(O)cc1", "composite z-score": -0.406}, {"smiles": "COC(=O)[C@@]1(Cc2ccc(OC)cc2)[C@H]2c3cc(C(=O)N(C)C)n(Cc4c(OC)[nH]cc(C)c4=O)c3C[C@H]2CN1C(=O)c1ccccc1", "composite z-score": -0.0748}]}]}
